Experiment [1] can be described thus: inhibitors of TNFa-induced NFkB p65 translocation, primary screen, imaging, HUVEC, MLSMR starter and 10KST1 sets (AID 438).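 For inhibition: signal is the nuclear over cytoplasmic p65 intensity ratio per well.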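 Note: compound added about 3h40 before a 20 min TNFalpha stimulation.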 The conditions noted are these: HUVEC TNFa-induced p65 nuclear translocation; cell count: measured here: nuclei count (cytotoxicity indicator), at 2.08 µM; inhibition: at 2 µM, stronger effect = higher value, 0% TNFa-plus-vehicle, 100% no-TNFa wells.

A short description of experiment [2]: reduction of polyQ htt aggregates in cells – imaging, exon1htt(103Q)mCFP cells, high-content imaging, primary screen (AID 483;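 active = visual image review flags a hit and inhibition of aggregation exceeds 20%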;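 note: compound exposure lasted 3 days before fixation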;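 for nuclei count: percent of the per-plate median nuclei count of sample wells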). The following applies: exon1htt(103Q)mCFP cell line, aggregate imaging, at 2 µM; inhibition of aggregation: stronger effect = higher value; nuclei count: measured here: cell count, toxicity.
Experiment [3] is described as follows: endothelial E-selectin expression blockers – imaging, HUVEC, immunofluorescence, MLSMR starter and 10KST1 sets, primary screen (AID 487;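 active = visually confirmed hit in the image check and inhibition above 20%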;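 for inhibition: signal is fraction of cell area covered by stained E-selectin grains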;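 for nuclei count: 100% = median nuclei count of all wells on the same plate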). The following applies: HUVEC TNFalpha-induced E-selectin immunofluorescence imaging, at 2 µM; inhibition: stronger effect = higher value; nuclei count: measured here: cell number, toxicity.
The target of experiment [4] is Voltage-gated potassium channel subunit beta-2 (Rattus norvegicus) (UniProt P62483). Briefly: inhibitors of rat Kvbeta2 reductase activity – biochemical, NADPH fluorescence, primary screen (AID 622;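 active = fluorescence slope higher than the sample average by over 3 SD, cut at about -0.22 in these data, passing the limit was not always enough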;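 note: slope of raw intensity against log time taken from 70 to 1610 s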). The conditions noted are these: recombinant KvBeta, 4-cyanobenzaldehyde reduction, at 10 µM, stronger effect = higher value.
Sequence of Voltage-gated potassium channel subunit beta-2 (Rattus norvegicus) (P62483 whole entry, looked up): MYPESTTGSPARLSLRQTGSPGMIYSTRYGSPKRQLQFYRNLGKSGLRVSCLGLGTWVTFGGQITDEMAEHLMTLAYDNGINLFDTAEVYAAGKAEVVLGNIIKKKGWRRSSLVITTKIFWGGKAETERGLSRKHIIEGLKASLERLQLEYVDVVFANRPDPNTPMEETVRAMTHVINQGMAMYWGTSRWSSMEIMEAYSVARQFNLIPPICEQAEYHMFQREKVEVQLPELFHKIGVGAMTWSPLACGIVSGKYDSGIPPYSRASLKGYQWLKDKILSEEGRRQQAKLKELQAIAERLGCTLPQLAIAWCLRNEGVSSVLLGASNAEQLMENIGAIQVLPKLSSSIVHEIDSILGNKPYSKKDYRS
Experiment [5] has the same target. Put plainly: enhancers of rat Kvbeta2 NADPH turnover – biochemical, NADPH fluorescence, primary screen (AID 623;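 active = NADPH fluorescence slope more negative than the mean of all samples by about 3 SD, 99.7% confidence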;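 note: fluorescence intensity change per second fitted from 20 to 320 s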). The following applies: Recombinant KvBeta, NADPH fluorescence decrease slope, 10 min; at 10 µM; stronger effect = lower value.
In experiment [6] the target is Alpha-2C adrenergic receptor (Homo sapiens) (UniProt P18825). Briefly: compounds altering alpha2C-coupled GIRK flux – cell-based, HEK293 alpha2C/GIRK1/2, thallium flux, primary screen (AID 624;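 active = fluorescence slope after compound addition differing from the mean of all screened samples at 99.7% confidence, in either direction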;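 note: slope of fluorescence ratio to pre-addition baseline per second over 15 to 24 s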). The conditions noted are these: thallium flux BTC fluorescence, at 10 µM, actives lie on both sides.
Sequence of Alpha-2C adrenergic receptor (Homo sapiens) (P18825 whole entry, looked up): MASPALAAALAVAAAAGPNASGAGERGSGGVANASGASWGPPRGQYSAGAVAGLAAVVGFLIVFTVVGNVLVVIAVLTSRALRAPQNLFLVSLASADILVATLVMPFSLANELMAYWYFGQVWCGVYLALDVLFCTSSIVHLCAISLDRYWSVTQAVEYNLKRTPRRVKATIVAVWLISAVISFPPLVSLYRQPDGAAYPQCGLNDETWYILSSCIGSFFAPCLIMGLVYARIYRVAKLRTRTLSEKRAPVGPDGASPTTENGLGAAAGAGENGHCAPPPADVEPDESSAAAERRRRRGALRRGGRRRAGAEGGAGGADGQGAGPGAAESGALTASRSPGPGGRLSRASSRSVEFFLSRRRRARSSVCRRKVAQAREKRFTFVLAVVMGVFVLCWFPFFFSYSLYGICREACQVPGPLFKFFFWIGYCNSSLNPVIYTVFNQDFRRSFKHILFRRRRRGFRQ
Experiment [7] can be described thus: blockers of RIG-like receptor reporter activation – cell-based, Sendai virus stimulus, luciferase, 10K MLSCN set, TLR/RLR signaling modifier project, primary screen (AID 602276;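 active = inhibition at or above 50% at 10 µM; inactive = inhibition below 50%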;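 note: firefly luciferase from ISG56 promoter only with Renilla not read in this screen; 0% = Sendai virus plus DMSO and 100% = medium plus DMSO without virus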). The following applies: HEK293 RL24 IRF3 luciferase reporter, at 10 µM, stronger effect = higher value.
Experiment [8] is described as follows: TLR3 IRF3 reporter activation blockers – cell-based, poly I:C stimulus, luciferase, 10K MLSCN set, primary screen (AID 602277;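 active = inhibition of the reporter signal at or above 50%; inactive = inhibition below 50%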). The conditions noted are these: HEK293-TLR3 RL24 IRF3 luciferase reporter, at 10 µM, stronger effect = higher value. On the technique in general: A reporter such as luciferase makes a cellular process visible.

SMILES strings stand for the structures. Calls of active or inactive are those of the source.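 Rule for the calls, unless noted: active = inhibition above 20% together with a positive visual image hit; inconclusive = visual image hit but inhibition not above 20%; inactive = no visual image hit.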

The values that follow come from PubChem BioAssay.

`O=C(Nc1nonc1NC(=O)C1CCCCC1)C1CCCCC1`: the cell count in experiment [1] was 396. The inhibition (usually the relative decrease from the control value, in per cent) in experiment [1] was 10.2% (inactive); in experiment [3], -71.5% (inactive); in experiment [7], 13.6% (inactive); in experiment [8] it was 22.8% (inactive). Besides, in experiment [2], the inhibition of aggregation is -7.6% (inactive). Besides, the nuclei count is 108% in experiment [2] and 127% in experiment [3]. Further, the fluorescence slope in experiment [4] was -0.473 (inactive). Moreover, the NADPH fluorescence slope in experiment [5] was 3.9e-06 (inactive). For the same compound, in experiment [6], the slope is 0.00459 (inactive).

For `NS(=O)(=O)c1ccc(CCNC(=O)c2cccnc2)cc1`, the cell count in experiment [1] was 580. Also, the inhibition is -8.3% (inactive) in experiment [1], -75.4% (inactive) in experiment [3], 10.9% (inactive) in experiment [7] and 99.1% (active) in experiment [8]. The inhibition of aggregation in experiment [2] is -11.5% (inactive). Further, the nuclei count in experiment [2] was found to be 105%; in experiment [3] it was 107%. Moreover, in experiment [4], the fluorescence slope was -0.276 (inactive). In addition, the NADPH fluorescence slope in experiment [5] is -6.8e-05 (inactive). Besides, the slope in experiment [6] was 0.00459 (inactive).

Take `CCCC(=O)Nc1nnc(Sc2ccc(N(C)C)cc2)s1`: the cell count in experiment [1] was found to be 671. The inhibition is 4.8% (inactive) in experiment [1], -15.5% (inactive) in experiment [3], -1.24% (inactive) in experiment [7] and -10.3% (inactive) in experiment [8]. Moreover, in experiment [2], the inhibition of aggregation was -9.6% (inactive). In addition, the nuclei count in experiment [2] worked out at 96.4%; in experiment [3], 97.6%. The fluorescence slope in experiment [4] is -0.466 (inactive). In addition, the NADPH fluorescence slope in experiment [5] is -2.9e-05 (inactive). Besides, the slope in experiment [6] is 0.00582 (inactive).

With `COc1nc(NCCc2ccc(OC)c(OC)c2)nc(NC(C)(C)CO)n1`, in experiment [1], the cell count turned out to be 336. The inhibition in experiment [1] was -1.4% (inactive); in experiment [3], -7% (inactive); in experiment [7], 15.5% (inactive); in experiment [8], 11.8% (inactive). For the same compound, in experiment [2], the inhibition of aggregation is 13.7% (inactive). For the same compound, the values for the nuclei count in experiment [2] and in experiment [3] were 97.3% and 108%, respectively. In experiment [4], the fluorescence slope is -0.496 (inactive). In addition, in experiment [5], the NADPH fluorescence slope was -1.3e-06 (inactive). Further, in experiment [6], the slope was 0.00642 (inactive).

In the case of `O=C(c1cnn2c(C(F)F)cc(C3CC3)nc12)N1CCOCC1`, the cell count in experiment [1] was found to be 666. Moreover, the inhibition in experiment [1] is -0.3% (inactive); in experiment [3], -13.3% (inactive); in experiment [7], 6.43% (inactive); in experiment [8], 18.5% (inactive). In addition, in experiment [2], the inhibition of aggregation was 3.1% (inactive). Further, the nuclei count in experiment [2] came out at 96.7%; in experiment [3], 94.3%. Moreover, the fluorescence slope in experiment [4] is -0.376 (inactive). Further, the NADPH fluorescence slope in experiment [5] is 2.5e-06 (inactive). Moreover, the slope in experiment [6] is 0.00295 (inactive).

Regarding `CCOC(=O)N1CCN(C(=O)CN2C(=O)COc3ccc(C)cc32)CC1`, in experiment [1], the cell count amounted to 590. Moreover, the inhibition in experiment [1] was 1.5% (inactive); in experiment [3] it was -64.6% (inactive); in experiment [7], 7.89% (inactive); in experiment [8] it was 29.7% (inactive). The inhibition of aggregation in experiment [2] is 9.7% (inactive). The values for the nuclei count in experiment [2] and in experiment [3] were 98.6% and 107%, respectively. For the same compound, the fluorescence slope in experiment [4] is -0.364 (inactive). Also, in experiment [5], the NADPH fluorescence slope was -3.7e-05 (inactive). In addition, the slope in experiment [6] was 0.00215 (inactive).

Turning to `CS(=O)(=O)N(CC(=O)N1CCc2ccccc2C1)c1ccc2c(c1)OCO2`, in experiment [1], the cell count was 262. Besides, the inhibition in experiment [1] was 1.6% (inactive); in experiment [3] it was 14.1% (inactive); in experiment [7], 11% (inactive); in experiment [8], 23.8% (inactive). For the same compound, in experiment [2], the inhibition of aggregation was 17% (inactive). Further, the nuclei count in experiment [2] came to 97.2%; in experiment [3], 77.8%. The fluorescence slope in experiment [4] was -0.481 (inactive). In experiment [5], the NADPH fluorescence slope is -5.5e-05 (inactive). Also, the slope in experiment [6] is 0.00584 (inactive).

Consider `CN1CCN(C2=C(Cl)C(=O)N(c3cccc(Cl)c3)C2=O)CC1`, for which the cell count in experiment [1] came out at 396. Further, the inhibition in experiment [1] was 5.9% (inactive); in experiment [3] it was -1.1% (inactive); in experiment [7], 5.11% (inactive); in experiment [8], 13.1% (inactive). For the same compound, in experiment [2], the inhibition of aggregation is 8.6% (inactive). Moreover, the nuclei count was 91.3% in experiment [2] and 97.4% in experiment [3]. Besides, the fluorescence slope in experiment [4] is -0.355 (inactive). For the same compound, the NADPH fluorescence slope in experiment [5] is -3.9e-05 (inactive). Moreover, the slope in experiment [6] was 0.00541 (inactive).

For `COc1ccccc1C(=O)NCCNC(=O)c1ccco1`, in experiment [1], the cell count amounted to 388. The inhibition is 6.3% (inactive) in experiment [1], -78% (inactive) in experiment [3], -4.73% (inactive) in experiment [7] and -9.5% (inactive) in experiment [8]. In addition, the inhibition of aggregation in experiment [2] was 5.6% (inactive). Also, the figures for the nuclei count in experiment [2] and in experiment [3] were 110% and 113%, respectively. For the same compound, in experiment [4], the fluorescence slope is -0.412 (inactive). In experiment [5], the NADPH fluorescence slope is -4.6e-05 (inactive). In experiment [6], the slope was 0.00705 (inactive).

For `COc1ccccc1NC(=O)CSc1nnc(CC(=O)Nc2ccccc2)n1C`, the cell count in experiment [1] was 455. For the same compound, the inhibition is 4.9% (inactive) in experiment [1], -44% (inactive) in experiment [3], 8.73% (inactive) in experiment [7] and 20.7% (inactive) in experiment [8]. Also, the inhibition of aggregation in experiment [2] is -6.2% (inactive). Also, the nuclei count is 89.5% in experiment [2] and 103% in experiment [3]. The fluorescence slope in experiment [4] is -0.442 (inactive). The NADPH fluorescence slope in experiment [5] was 3.5e-06 (inactive). In experiment [6], the slope is 0.0033 (inactive).

As for `[N-]=[N+]=CC(=O)CC(c1ccccc1)N1C(=O)c2ccccc2C1=O` (centres undefined), in experiment [1], the cell count turned out to be 229. The inhibition in experiment [1] is 0.5% (inactive); in experiment [3], -39.5% (inactive); in experiment [7], -5% (inactive); in experiment [8] it was -29.5% (inactive). Further, the inhibition of aggregation in experiment [2] is 10.4% (inactive). Besides, the values for the nuclei count in experiment [2] and in experiment [3] were 58.6% and 115%, respectively. In experiment [4], the fluorescence slope is -0.609 (inactive). Besides, in experiment [5], the NADPH fluorescence slope was -2.1e-05 (inactive). The slope in experiment [6] is 0.00641 (inactive).

As for `CC(C)(C)c1cc(CCC(=O)N2CCNCC2)c(C(C)(C)C)cc1O`, the cell count in experiment [1] is 557. The inhibition is -31.3% (inactive) in experiment [1], -57% (inactive) in experiment [3], 13.9% (inactive) in experiment [7] and 27.5% (inactive) in experiment [8]. Moreover, the inhibition of aggregation in experiment [2] was 18.7% (inactive). Further, the results for the nuclei count in experiment [2] and in experiment [3] were 102% and 101%, respectively. In addition, in experiment [4], the fluorescence slope is -0.411 (inactive). Besides, in experiment [5], the NADPH fluorescence slope is -9e-05 (inactive). The slope in experiment [6] was 0.00515 (inactive).

On to `COc1ccc(OCCC(=O)NCc2ccccc2)cc1`, for which the cell count in experiment [1] came to 694. Further, the inhibition is 0.4% (inactive) in experiment [1], -93.5% (inactive) in experiment [3], 4.97% (inactive) in experiment [7] and 7.69% (inactive) in experiment [8]. In addition, the inhibition of aggregation in experiment [2] is 19.2% (inactive). Besides, the nuclei count was found to be 91.9% in experiment [2] and 102% in experiment [3]. Further, the fluorescence slope in experiment [4] was -0.509 (inactive). The NADPH fluorescence slope in experiment [5] was 9e-06 (inactive). The slope in experiment [6] is 0.00495 (inactive).

Turning to `Cc1ccccc1NS(=O)(=O)c1cc(S(C)(=O)=O)ccc1Cl`, the cell count in experiment [1] amounted to 552. Moreover, the inhibition in experiment [1] is 7.7% (inactive); in experiment [3] it was -43.9% (inactive); in experiment [7], -5.83% (inactive); in experiment [8] it was 4.63% (inactive). Also, the inhibition of aggregation in experiment [2] was -3% (inactive). Also, the results for the nuclei count in experiment [2] and in experiment [3] were 102% and 119%, respectively. Further, the fluorescence slope in experiment [4] is -0.436 (inactive). Moreover, the NADPH fluorescence slope in experiment [5] is 2.4e-05 (inactive). Further, in experiment [6], the slope was 0.00562 (inactive).
